Assay outcomes as filed in PubChem.
In the library only some 2.5% were active in any assay of this set; here they are far more common.
ASK1 inh: human ASK1 kinase inhibition, primary screen; Q99683; AlphaScreen MKK6 phosphorylation by ASK1, luminescence; inhibition, % at 7.44 µM; 22,000 tested, 0.99% active; in the data active = inhibition above about 35%;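 note: 0% = median of compound wells and 100% = no enzyme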
Target sequence (Q99683 whole entry, looked up): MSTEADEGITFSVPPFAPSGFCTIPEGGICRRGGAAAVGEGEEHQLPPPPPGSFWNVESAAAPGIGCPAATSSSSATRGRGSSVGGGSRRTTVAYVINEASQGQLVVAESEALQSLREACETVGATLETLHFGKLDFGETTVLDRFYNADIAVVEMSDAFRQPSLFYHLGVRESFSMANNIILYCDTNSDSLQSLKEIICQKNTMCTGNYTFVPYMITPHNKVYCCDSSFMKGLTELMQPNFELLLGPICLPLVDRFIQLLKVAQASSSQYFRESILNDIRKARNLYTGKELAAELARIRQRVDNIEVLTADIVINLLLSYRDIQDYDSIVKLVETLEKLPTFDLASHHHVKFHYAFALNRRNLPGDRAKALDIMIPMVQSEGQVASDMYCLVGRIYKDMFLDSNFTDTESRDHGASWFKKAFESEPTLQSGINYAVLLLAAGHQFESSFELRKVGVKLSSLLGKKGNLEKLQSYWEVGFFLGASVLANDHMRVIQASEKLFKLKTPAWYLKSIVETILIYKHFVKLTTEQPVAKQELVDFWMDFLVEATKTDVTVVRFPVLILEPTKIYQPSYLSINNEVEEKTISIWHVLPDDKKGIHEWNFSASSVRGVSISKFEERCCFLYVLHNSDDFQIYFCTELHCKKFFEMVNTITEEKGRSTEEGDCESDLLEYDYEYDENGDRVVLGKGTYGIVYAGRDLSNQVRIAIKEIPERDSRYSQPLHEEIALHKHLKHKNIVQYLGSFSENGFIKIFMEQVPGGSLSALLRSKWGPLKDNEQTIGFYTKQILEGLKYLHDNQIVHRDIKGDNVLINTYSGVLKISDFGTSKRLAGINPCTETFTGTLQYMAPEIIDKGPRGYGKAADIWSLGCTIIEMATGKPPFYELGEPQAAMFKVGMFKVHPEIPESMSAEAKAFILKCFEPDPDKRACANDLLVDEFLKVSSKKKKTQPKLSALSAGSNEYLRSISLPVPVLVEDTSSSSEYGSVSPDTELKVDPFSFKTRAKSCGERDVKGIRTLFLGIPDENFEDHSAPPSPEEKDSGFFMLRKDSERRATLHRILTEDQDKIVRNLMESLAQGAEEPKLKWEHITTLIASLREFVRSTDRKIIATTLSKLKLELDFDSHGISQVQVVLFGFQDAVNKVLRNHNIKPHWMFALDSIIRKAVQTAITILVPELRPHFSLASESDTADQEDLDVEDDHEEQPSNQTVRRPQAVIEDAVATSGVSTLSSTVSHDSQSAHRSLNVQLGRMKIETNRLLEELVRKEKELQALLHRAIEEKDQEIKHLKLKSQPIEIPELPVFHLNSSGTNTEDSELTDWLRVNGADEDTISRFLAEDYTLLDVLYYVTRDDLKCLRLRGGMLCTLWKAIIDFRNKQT
ULK1 primary: inhibitors of human ULK1 kinase. 30,000 tested, 1.9% active. inhibition, % at 5.96 µM. AlphaScreen Atg13 phosphorylation by ULK1, luminescence. AID 1259251; in the data active = inhibition above about 43%;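 note: 0% = median of compound wells and 100% = no enzyme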
TruHits interf: AlphaScreen optical interference dose response, ASK1 counter-screen; shares compounds with ASK1 inh; AlphaScreen TruHits beads, signal interference counterscreen; IC50, µM; 220 tested, 20% active;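 active = IC50 of 10 µM or lower in the counterscreen; inactive = IC50 above 10 µM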;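 note: loss of AlphaScreen light from TruHits beads alone with no ASK1 enzyme present; potency of signal reduction so a low IC50 flags an assay artifact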
The depositor's hits bear a star; i = inactive; · = not tested or not shown; ! = not active in a repeat.

SMILES	ASK1 inh	ULK1 primary	TruHits interf
O=C(Nc1nc(-c2ccncc2)cs1)c1nc2ccccc2s1	-25	2	·
NNC(=O)c1ccc(Sc2ccncc2)cc1	·	-20	·
NC(=O)c1ccc(-c2cccc(C(=O)NC3CC3)c2)cc1	-20	-16	·
CN(C)c1cccc(Nc2ccc(-n3cc(CC(=O)Nc4ccc5c(c4)OCO5)c4ccccc43)nn2)c1	43*	21	>19
COc1cc2nc(Nc3ccccc3)nc(NCCOc3ccccc3)c2cc1OC	-6	-18	·
COc1cccc(CNC(=O)Nc2ccc(-c3ncnc4[nH]ccc34)cc2)c1	-7	16	·
O=C(NCCCN1CCCC1=O)c1ccc2nc(Nc3ccc4ncccc4c3)sc2c1	-15	-4	·
COc1cc(Nc2cc(C)nc(Nc3cc(OC)c(OC)c(OC)c3)n2)cc(OC)c1OC	-12	-25	·
O=C(NCCCN1CCCC1=O)c1cc(Nc2ccc(N3CCOCC3)cc2)nc2ccccc12	4	4	·
CCN(CC)CC1COC(C)(C)CC1OC(=O)c1ccccc1 (centres undefined)	·	5	·
FC(F)(F)Oc1ccc(Nc2cc(NCC3CCCO3)ncn2)cc1 (centres undefined)	-4	-2	·
COc1ccc(-c2nc3ncnc(Nc4cc(OC)c(OC)c(OC)c4)c3[nH]2)cn1	45*	6	>18
c1cc(-n2cnc3c(Nc4ccc(N5CCOCC5)cc4)nc(N4CCN(Cc5ccc6c(c5)OCO6)CC4)nc32)cs1	51*	19	i
Cn1nccc1Nc1nc2ncnc(NCCOc3ccccc3)c2[nH]1	3	21	·
CC(=O)N1CCC(Nc2ncc3cccc(-c4ccc(C)nc4)c3n2)CC1	-5	11	·
CN(C)c1cccc(Nc2nc(Nc3ccccc3)c3[nH]cnc3n2)c1	30	15	·
O=C1CCCN1CCCNc1nc(Nc2ncccn2)nc2nc[nH]c12	-18	6	·
O=C(Cc1cn(-c2ccc(Nc3nccc4ccccc34)nn2)c2ccccc12)Nc1ccc2c(c1)OCO2	46*	10	>22
Nc1cc(NCCCN2CCCC2=O)ncn1	2	-6	·
COc1ccc(-c2nc(C)cc(Nc3ccc(N4CCOCC4)cc3)n2)cc1	50*	0	i
CC(=O)OC[C@H]1O[C@@H](OC(C)=O)[C@H](OC(C)=O)[C@@H]1OC(C)=O	·	-3	·
CCOC(=O)c1c(-c2cnn(C)c2)ccc2cnc(Nc3ccc(-n4cnc(N5CCOCC5)n4)cc3)nc12	-8	60*	·
COc1ccc(CCNc2nc(Nc3ccc(N4CCOCC4)cc3)nc3cc(OC)c(OC)cc23)cc1	53*	4	6.8*
CCN(CC)C(=O)C1CCCN(c2cccc(C(=O)NCCOc3ccccc3)n2)C1 (centres undefined)	-24	-1	·
COc1cc2nc(Nc3nc4ccccc4n3C)nc(Nc3ccc(NC(C)=O)cc3)c2cc1OC	72*	-52	9.7*
SMILES	ASK1 inh	ULK1 primary	TruHits interf
COc1cc2nc(Nc3cc(OC)c(OC)c(OC)c3)nc(Nc3ccc(N4CCOCC4)cc3)c2cc1OC	48*	-20	7.2*
c1cnc(Nc2nc(Nc3ccc(N4CCOCC4)cc3)c3ncn(C4CCCCC4)c3n2)nc1	-2	2	·
CCOC(=O)c1c(NC(=O)CCl)sc(Cl)c1-c1ccccc1	·	24	·
O=C(Cc1cn(-c2ccc(Nc3ccc4ncccc4c3)nn2)c2ccccc12)Nc1ccc(N2CCOCC2)cc1	24	18	·
CC(=O)c1cccc(-c2cc(Nc3ccc(Oc4ccccc4)cc3)ncn2)c1	-3	7	·
CN(C)c1cccc(Nc2nc(Nc3ccc4c(c3)OCO4)c3ncn(Cc4ccc(C(F)(F)F)cc4)c3n2)c1	50*	32	>18
NCC1CCCN(c2cc(NCc3ccccc3)ncn2)C1 (centres undefined)	-10	0	·
CC(=O)Nc1ccc(O)cc1	·	-2	·
CCC(=O)/C=C/n1c(=S)oc2ccccc21	·	48*	·
c1ccc2c(c1)OCC(c1nc(N3CCOCC3)c3cc(-c4cn[nH]c4)ccc3n1)O2 (centres undefined)	37*	-50	>19
Cc1cc(Nc2ccc(OCCN3CCCCC3)cc2)nc(Nc2ccc(N3CCOCC3)cc2)n1	10	9	·
c1cncc(-c2cc(N3CCOCC3)nc(-c3ccncc3)n2)c1	·	6	·
NC(=O)c1ccccc1Nc1cc(Oc2ccccc2F)ncc1C(F)(F)F	1	-8	·
COC(CNc1nccc(Nc2ccncn2)n1)c1cccs1 (centres undefined)	-4	4	·
Cc1cc(NCc2cccc(C(F)(F)F)c2)nc(Nc2ccnn2C)n1	8	-17	·
COc1ccc2c(c1)CC(C(=O)Nc1ccc(-c3cn[nH]c3)cc1OCCO)CO2 (centres undefined)	17	6	·
O=C(O)Cc1ccc(Nc2nccc(-c3ccccc3)n2)cc1	16	3	·
COc1cc(Nc2nc(-c3c(C)noc3C)nc3c2ncn3Cc2ccc(C(F)(F)F)cc2)cc(OC)c1OC	37*	-46	>27
CCCNc1nc(Nc2cccc(N(C)C)c2)nc2cc(OC)c(OC)cc12	25	4	·
Nc1cccc(-c2cc(NCc3cccc(C(F)(F)F)c3)nc(N)n2)c1	5	-35	·
CC(C)n1c(-c2ccc(C(N)=O)cc2)nc2c(Nc3ccc(Oc4ccccc4)cc3)ncnc21	37*	-29	>20
O=C(NCCCN1CCCC1=O)c1cnc(NCCN2CCOCC2)s1	-4	2	·
Cc1cnc(Nc2ccc(N3CCOCC3)cc2)nc1NCc1ccccc1	37*	16	>20
COc1cc2nc(Nc3nc4ccccc4n3C)nc(Nc3ccc(N4CCOCC4)cc3)c2cc1OC	67*	-13	i
OC1CCC(Nc2nc(Nc3ccccc3)c3ncn(-c4ccsc4)c3n2)CC1 (centres undefined)	9	23	·
SMILES	ASK1 inh	ULK1 primary	TruHits interf
O=C(Nc1ccc(-c2ncnc3[nH]ccc23)cc1)C1COc2ccccc2O1 (centres undefined)	38*	41	>19
COc1cc(NC(=O)c2cccc(-n3cc(NS(=O)(=O)c4ccc5ccccc5c4)cn3)c2)cc(OC)c1OC	-18	-38	·
c1ccc2c(c1)OC[C@@H](c1nc3ncc(-c4ccncc4)cc3[nH]1)O2	2	4	·
COc1cc(Nc2nc(-c3ccc(C(=O)NC4CC4)cc3)ncc2C)cc(OC)c1OC	21	35	·
CS(=O)(=O)c1ccc(C(=O)NCc2nc(-c3ccncc3)n[nH]2)s1	1	8	·
COc1ccc(Nc2nc(NCc3cccc(C(F)(F)F)c3)c3cc(OC)c(OC)cc3n2)cc1	2	-26	·
CC(CNc1nccc(Nc2ccncn2)n1)c1cccs1 (centres undefined)	10	44*	·
